Laboratory results from ChEMBL document CHEMBL1157539, “Thousands of chemical starting points for antimalarial lead identification” (Nature, 2010).

test system: HepG2; experiment: GSK_TCMDC: Percent inhibition of human HepG2 cell line. Test compounds present at 10uM.; type: functional

**Q.** For `COc1cc2nc(N3CCC(CNC(=O)c4ccc(OC(F)(F)F)cc4)CC3)nc(N)c2cc1OC.O=C(O)C(F)(F)F`, which Inhibition is on record?
**A.** The Inhibition was 16%.

**Q.** With `CCOC(=O)NC1=NC(=N)N(OCc2ccc(Cl)c(Cl)c2)C(C)(C)N1` as the compound, how does the Inhibition read?
**A.** Its Inhibition is 66%.

**Q.** How did the Inhibition turn out when `CCOc1ccc(Br)cc1/C=C/C(=O)Nc1ccc2c(c1)CN(C)CCC2.O=C(O)C(F)(F)F` was run?
**A.** Its Inhibition is 18%.

**Q.** Which Inhibition does the source give for `COc1ccc(Cl)cc1NC(=O)Nc1ccc2c(c1)CCN(C1CCC1)CC2.Cl` here?
**A.** The Inhibition was 38%.

**Q.** How did the Inhibition turn out when `CN(C)C(=S)N/N=C1/C(=O)Nc2ccc(OC(F)(F)F)cc21` was run?
**A.** Its Inhibition is 36%.

**Q.** With `CCNc1cc(C(=O)N[C@@H](Cc2ccccc2)[C@H](O)CNC(C)CC(C)C)c(F)c(N2CCCCS2(=O)=O)c1.O=CO` (some centres undefined) as the compound, how does the Inhibition read?
**A.** Its Inhibition is 6%.

**Q.** `Cl.O=C(Nc1cccc(Cl)c1)OC1CCCN2CCCCC12` (centres undefined) was tested. Which Inhibition did it give?
**A.** Its Inhibition is 6%.

**Q.** How did the Inhibition turn out when `COc1ccc(NC(=O)Nc2ccc(-c3ccccc3)cc2)cc1Cn1nc(Cl)c(N2CCCNCC2)cc1=O.O=C(O)C(F)(F)F` was run?
**A.** Its Inhibition is 18%.

**Q.** How did the Inhibition turn out when `CC(C)CCN1CCC(Oc2ccc(NC(=O)c3ccc4ncccc4c3)cc2Cl)C1.O=C(O)C(F)(F)F` (centres undefined) was run?
**A.** Its Inhibition is 33%.

**Q.** `CCOC(=O)C(=CNc1ccc(Cc2cnc(N)nc2N)cc1CC)C(=O)OCC` was tested. Which Inhibition did it give?
**A.** The Inhibition was 47%.

**Q.** Which Inhibition does the source give for `Cl.c1ccc2c(c1)ncn2-c1ccnc(Nc2ccncc2)n1` here?
**A.** The Inhibition was 0%.

**Q.** With `O=C(O)C(F)(F)F.c1ccc(CNCc2ccc(-c3ccc(-c4nc5ccccc5[nH]4)cc3)cc2)cc1` as the compound, how does the Inhibition read?
**A.** The Inhibition was 32%.

**Q.** With `FC(F)(F)c1ccc2[nH]c(-c3ccc(-c4ccc(CNCC5CCCO5)cc4)s3)nc2c1.O=C(O)C(F)(F)F` (centres undefined) as the compound, how does the Inhibition read?
**A.** The Inhibition was 47%.

**Q.** Which Inhibition does the source give for `CC1CN(c2cc(=O)n(Cc3ccc(NC(=O)Nc4ccc(-c5ccccc5)cc4)cc3)cn2)CC(C)N1.O=C(O)C(F)(F)F` (centres undefined) here?
**A.** The Inhibition was 0%.
